# TIM10 inh = growth inhibitors of isogenic TIM10 control yeast, primary screen, counter-screen for tim10-1 yeast inhibitor project, luminescence, uHTS. S. cerevisiae TIM10 strain growth, BacTiter-Glo luminescence, 24 h. inhibition, % at 10 µM. 330,000 compounds, 1.4% hits;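 active = inhibition of 40% or more at the single tested concentration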;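 also: wild-type TIM10 isogenic control strain grown at permissive 25 °C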
# tim10-1 inh = growth inhibitors of tim10-1 mutant yeast, primary screen, luminescence, uHTS | inhibition, % at 20 µM | 330,000 compounds, 2.2% hits | AID 463190, 2010 | S. cerevisiae tim10-1 ts strain growth, BacTiter-Glo, 24 h;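 active = inhibition of at least 40%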;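 also: mutant grown at 25 °C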
# NALP1 yeast inh = NALP1 inflammasome inhibitors in reconstituted yeast, colorimetric, S. cerevisiae, triplicate retest | S. cerevisiae NALP1/ASC/caspase-1 growth, X-gal OD620, 72 h | inhibition, % at 10 µM | AID 2071, 2009 | 280,000 compounds, 0.61% hits; in the data active = inhibition mostly above about 24%, no sharp cut-off; inactive = mostly below about 32%
# NLRP3 yeast inh = NALP3 inflammasome inhibitors in reconstituted yeast, primary screen, luminescence, uHTS. 330,000 compounds, 0.39% hits. Yeast reconstituted NLRP3/ASC/caspase-1, beta-gal luminescence, 24 h. inhibition, % at 10 µM;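 active = inhibition of 50% or more; inactive = inhibition below 50%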
# tim23-1 inh = growth inhibitors of tim23-1 mutant yeast, primary screen, luminescence, uHTS; S. cerevisiae tim23-1 growth, BacTiter-Glo luminescence, 24 h; inhibition, % at 20 µM; 330,000 compounds, 1.3% hits;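 active = growth inhibition of the mutant yeast at or above 50%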;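 also: temperature-sensitive mutant grown at 25 °C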
# tim10-1 confirm = growth inhibitors of tim10-1 mutant yeast, confirmation, single concentration, luminescence, S. cerevisiae | 7,400 compounds, 56% hits | inhibition, % at 20 µM | S. cerevisiae tim10-1 ts strain growth, BacTiter-Glo, 24 h | shares compounds with tim10-1 inh;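 active = inhibition of yeast growth at or above a set limit in either of two repeat tests at 20 µM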;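 also: tim10-1 mutant grown at permissive 25 °C to find synthetic lethal compounds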
# TIM10 conf = growth inhibitors of wild-type TIM10 yeast, confirmation, counter-screen for tim10-1 synthetic lethality project, single concentration, luminescence, S. cerevisiae | 4,600 compounds, 63% hits | shares compounds with TIM10 inh | inhibition, % at 10 µM | AID 463215, 2010 | S. cerevisiae tim10 strain growth, BacTiter-Glo luminescence, 24 h;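 active = inhibition of yeast growth at or above a set limit in either of two replicates at 10 µM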; also: this counterscreen used the strain with wild-type TIM10
# tim23-1 confirm = tim23-1 mutant yeast growth inhibitors, confirmation, luminescence, single concentration | shares compounds with tim23-1 inh | S. cerevisiae tim23-1 growth, BacTiter-Glo luminescence, 24 h | inhibition, % at 20 µM | 4,400 compounds, 83% hits | AID 463218, 2010;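 active = inhibition above about 39% in either of two replicate wells at 20 µM, limit read from the data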;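 also: temperature-sensitive tim23-1 mutant grown at 25 °C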
# Hits are given with their value; – = inactive; · = not tested or not shown. The list is not random: actives were taken first. Their share in the collection is about 4%.
SMILES,TIM10 inh,tim10-1 inh,NALP1 yeast inh,NLRP3 yeast inh,tim23-1 inh,tim10-1 confirm,tim23-1 confirm,others
Fc1ccc(CCNC(=S)Nc2ccc(F)c(Cl)c2)cc1,41,52,–,–,55,66,75,TIM10 conf=–
COc1ccc(C2=C(CC(=O)O)C(=O)CC2)cc1,–,–,–,–,–,·,·,
Cc1cc(C)nc(-n2nc(C)cc2NC(=O)CNCc2ccccc2)n1,–,–,·,–,–,·,·,
Fc1ccc(NC(=S)NCCc2ccccc2)c(F)c1F,41,40,–,–,51,–,49,TIM10 conf=35
CCOc1ccccc1NC(=O)CSc1nc(=O)n(CCCN2CCOCC2)c2c1CCCC2,–,–,·,–,–,·,·,
Nc1ccccc1NC1CCCCC1,·,·,–,·,·,·,·,
O=[N+]([O-])c1c(Nc2ccccn2)cc(Cl)c2nonc12,95,94,·,–,94,94,96,TIM10 conf=100
O=C1C=C(c2ccc3[nH]ccc3c2)CCC1,–,–,·,–,–,·,·,
C=CCN(c1ccccc1Cl)S(=O)(=O)c1cccc(C(=O)OCC(=O)N(C)C2CCS(=O)(=O)C2)c1 (stereo not given),–,–,–,–,–,·,·,
CC[n+]1c(C)cc(C)n1-c1ccccc1,–,–,–,–,–,·,·,
CCn1c(SCC(=O)Nc2ccc(N(C)C)cc2)nnc1-c1ccco1,–,–,–,–,–,·,·,
CCCn1nc(NC(=O)c2cccs2)c2cc3ccc(C)cc3nc21,–,–,–,–,–,·,·,
NC(=O)c1cccc2c1-c1ccccc1/C2=N/NC(N)=S,–,–,–,–,–,·,·,
Cc1ccccc1N=Cc1c(O)n(-c2nccs2)c(=O)c2ccccc12,47,48,–,–,59,47,56,TIM10 conf=46
N/C(Cc1ccc([N+](=O)[O-])cc1)=N\OC(=O)c1cccc(Br)c1,95,70,–,–,91,43,86,TIM10 conf=95
c1ccc2c(c1)oc1c(Nc3ccc4c(c3)OCCO4)ncnc12,–,–,–,–,–,·,·,
COc1ccc(SN=C2C(C)=CC(=O)C=C2C)cc1,91,71,–,–,75,73,74,TIM10 conf=96
CC(C)N=c1scc(-c2ccco2)n1/N=C/c1ccc(O)c(O)c1,–,47,–,–,54,–,60,
CCN(CC)C(=O)Cn1cc(S(=O)(=O)CC(=O)N2CCOCC2)c2ccccc21,–,–,–,–,–,·,·,
O=[N+]([O-])c1ccc(/C=N/Nc2nc(N3CCCCC3)nc(N3CCCCC3)n2)o1,48,55,–,–,50,46,44,TIM10 conf=–
Cc1nc(NC(=O)c2ccccc2)sc1-c1csc(NCc2ccccc2)n1,–,–,–,–,–,·,·,
CCOc1ccc(NCc2nnc(SCc3ccc(Cl)cc3)n2-c2ccccc2)cc1,47,46,–,–,52,42,56,TIM10 conf=–
COc1cccc(-c2sc3ccc(OC)cc3c2-c2ccc(OCCN3CCCC3)cc2)c1,–,40,·,·,70,38,46,
O=c1oc(-c2ccco2)nc2c1cnn2-c1ccccc1,–,48,–,–,64,35,67,
Cc1ccc(C(=O)/C=C/c2cn(CN3CCN(C)CC3)c3ccccc23)cc1,60,52,–,–,56,38,–,TIM10 conf=55
SMILES,TIM10 inh,tim10-1 inh,NALP1 yeast inh,NLRP3 yeast inh,tim23-1 inh,tim10-1 confirm,tim23-1 confirm,others
CC1=CC(C)(C)N2C(=O)C(=O)c3cc(OC(=O)c4ccco4)cc1c32,–,51,–,–,68,36,–,
COc1ccc(C(=O)/C=C2/C(=O)Nc3ccccc32)cc1OC,76,64,–,–,80,65,57,TIM10 conf=73
CCC(=O)Nc1nc2ccc3sc(C)nc3c2s1,–,–,–,–,–,·,·,
O=c1c2c([N+](=O)[O-])cc([N+](=O)[O-])cc2sn1-c1ccc(Br)cc1,–,85,–,–,54,93,70,
CCc1nc2sc3ccccc3c(=O)c2c(=O)n1Cc1ccc(OC)cc1,–,40,·,–,53,31,41,
CN1CCN(C(c2ccccn2)c2cc(Cl)c3cccnc3c2O)CC1 (stereo not given),–,–,–,–,–,·,·,
COc1ccc(C=Nc2ccc3[nH]ncc3c2)c(O)c1,–,–,–,–,–,·,·,
CCOc1ccccc1NC(=O)CCSc1nc2n[nH]c(C)c2c(=N)n1-c1ccccc1Cl,–,–,–,–,–,·,·,
CCCCC(=O)N(CCOC)c1nnc(-c2ccccc2C)s1,–,–,–,–,–,·,·,
Cc1c(C)n(CCCN(C)C)c2ncnc(NCc3ccccc3)c12,–,–,–,–,–,·,·,
O=C(COC(=O)c1ccc([N+](=O)[O-])s1)c1ccc[nH]1,79,63,·,–,64,71,58,TIM10 conf=84
O=C(CCNS(=O)(=O)c1cccc2nsnc12)NCc1ccccc1Cl,–,–,–,–,–,·,·,
O=C1c2ccccc2-c2onc3ccc(Oc4ccccc4)c1c23,57,76,–,–,77,59,85,TIM10 conf=68
Oc1c(Br)cc(Br)cc1C=Nc1ccc2[nH]ncc2c1,–,46.5,·,–,86.2,55.9,79.5,
COc1cccc(CNC(=O)N2CCN(S(=O)(=O)c3ccc(C)cc3)CC2)c1,–,–,–,–,–,·,·,
CNC(=O)c1nnsc1S(=O)c1ccc(Cl)cc1 (stereo not given),77,70,93,–,52,68,51,TIM10 conf=73
COc1ccc(OC)c(C2C(C#N)=C(N)Oc3c2c(C)nn3-c2cccc(Cl)c2)c1 (stereo not given),44.0,45.7,–,–,50.8,–,50.1,TIM10 conf=–
CC(=O)Nc1ccc(NC(=O)C(C)OC(=O)C2CCN(S(=O)(=O)c3ccc4c(c3)OCCO4)CC2)cc1 (stereo not given),–,–,·,–,–,·,·,
CC(=O)Nc1ccc(Nc2nc(-c3sc(C)nc3C)cs2)cc1,–,–,–,–,–,·,·,
O=C(NCC1CC1)c1ccc2c3n(nc2c1)-c1ccccc1CO3,45,42,–,–,69,42,69,TIM10 conf=44
NS(=O)(=O)c1ccc(N=Nc2c(O)ccc3ccccc23)cc1,–,–,–,–,–,·,·,
COC(=O)c1ccc2c(c1)C(C)(C)C(/C=C/c1ccc(O)cc1)=[N+]2C,56,67,52,–,73,64,68,TIM10 conf=55

# Source: PubChem (Sanford-Burnham Center for Chemical Genomics)
